Results: PubChem BioAssay AID1159580 (chemical genetic matrix, 2015)
Hit rate of the full screen: of about 5,500 compounds, about 2,000 (36%) were called active. Inconclusive results (about 18%) are left out. No stated cut-off is given here; in the data, active means normalized growth mostly below about 0.91 (no sharp cut-off); inconclusive means no clear call, values can overlap the other calls; inactive means mostly above about 0.92. The list shows a part of the results.

Test: chemical genetic growth profiling, strain panel (AID 1159580);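 further: tested at 20 µM; growth read once vehicle control cultures reached saturation at 30 °C; 1 = growth at the plate median or of vehicle wells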
Conditions: S. cerevisiae deletion strains, growth OD
[1] = locus YAL013W, strain DEP1, stronger effect = lower value
[2] = locus YAL040C, strain CLN3, stronger effect = lower value
[3] = locus YCL061C, strain MRC1 (second series), stronger effect = lower value
[4] = locus YDR150W, strain NUM1, stronger effect = lower value
[5] = locus YDR363W, strain ESC2, stronger effect = lower value
[6] = locus YER002W, strain NOP16, stronger effect = lower value
[7] = locus YNL175C, strain NOP13, stronger effect = lower value
[8] = locus YNL197C, strain WHI3, stronger effect = lower value
[9] = locus YNL224C, strain SQS1, stronger effect = lower value
[10] = locus YOR083W, strain WHI5 (second series), stronger effect = lower value
[11] = locus YPL055C, strain LGE1, stronger effect = lower value
[12] = locus YBR229C, strain ROT2, stronger effect = lower value
[13] = locus YCL061C, strain MRC1, stronger effect = lower value
[14] = locus YDL101C, strain DUN1, stronger effect = lower value
[15] = locus YEL061C, strain CIN8, stronger effect = lower value
[16] = locus YGR078C, strain PAC10, stronger effect = lower value
[17] = locus YHR030C, strain SLT2, stronger effect = lower value
[18] = locus YHR087W, strain rtc3, stronger effect = lower value
[19] = locus YJR043C, strain POL32, stronger effect = lower value
[20] = locus YJR075W, strain HOC1, stronger effect = lower value
[21] = locus YLR039C, strain RIC1, stronger effect = lower value
[22] = locus YLR058C, strain SHM2 (second series), stronger effect = lower value
[23] = locus YLR085C, strain ARP6, stronger effect = lower value
[24] = locus YLR262C, strain YPT6, stronger effect = lower value
[25] = locus YML094W, strain GIM5, stronger effect = lower value
[26] = locus YMR219W, strain ESC1, stronger effect = lower value
[27] = locus YMR263W, strain SAP30, stronger effect = lower value
[28] = locus YNL153C, strain GIM3, stronger effect = lower value
[29] = locus YNL298W, strain CLA4 (second series), stronger effect = lower value
[30] = locus YNL322C, strain KRE1, stronger effect = lower value
[31] = locus YNR030W, strain Alg12, stronger effect = lower value
[32] = locus YOL006C, strain TOP1, stronger effect = lower value
[33] = locus YPL241C, strain CIN2, stronger effect = lower value
[34] = locus YPR135W, strain CTF4, stronger effect = lower value

Measured: normalized growth

COC(=O)c1c(-c2cc(OC)c(OC)c(OC)c2)c2ccc(OCc3ccccn3)cc2c(=O)n1-c1ccc(N)cc1
inactive: [1] 1.02 | [2] 1.01 | [3] 0.999 | [4] 1.01 | [5] 1.01 | [6] 1.03 | locus YMR307W, strain GAS1, stronger effect = lower value 1.01 | locus YNL128W, strain TEP1, stronger effect = lower value 1.02 | [7] 1.03 | [8] 1.04 | [9] 1.04 | [10] 1.01 | [11] 1.02

CCC(=O)c1ccc(-c2ccccc2)cc1
inactive: [1] 0.948 | [12] 0.93 | [14] 0.918 | locus YDL134C, strain PPH21, stronger effect = lower value 0.963 | [4] 0.899 | [16] 0.935 | locus YGR229C, strain SMI1, stronger effect = lower value 0.978 | [18] 0.939 | [20] 0.912 | [22] 0.953 | [25] 0.934 | [26] 0.957 | [27] 0.905 | [30] 0.968 | [31] 0.936 | [11] 0.831 | [33] 0.863
active: [13] 0.904 | [15] 0.895 | [17] 0.502 | [19] 0.912 | [21] 0.765 | [23] 0.631 | [24] 0.727 | [28] 0.924 | [29] 0.821 | [32] 0.568 | [34] 0.58

CCC(=O)N1CCN(C(=O)c2ccccc2)CC1
inactive: [2] 1.04 | [3] 0.992 | [4] 1.01 | [5] 0.993 | [6] 1 | [16] 0.989 | [20] 1.02 | [27] 0.994 | [28] 1.05 | [7] 1.02 | [8] 0.983 | [9] 0.994 | [10] 1.03 | [11] 1

O=C(CCCCCCCCC(=O)c1ccccc1)c1ccccc1
inactive: [1] 0.996 | [12] 1 | [13] 1.01 | [14] 1.01 | [4] 0.918 | [15] 1.01 | [16] 1.02 | [17] 0.964 | [18] 1.05 | locus YJL187C, strain SWE1, stronger effect = lower value 1.02 | [19] 1.01 | [20] 0.987 | [21] 1.04 | [22] 0.998 | [23] 0.998 | [24] 1.04 | [25] 1.01 | [26] 0.999 | [27] 1 | [28] 0.994 | [29] 1.05 | [30] 1 | [31] 1.01 | [32] 1.01 | [11] 0.981 | [33] 1 | [34] 1
